Results as given in ChEMBL document CHEMBL4513146, “CO-ADD screening of Karazin Kharkiv National University (Ukraine) compounds”.
Results with a measured potency or affinity are listed apart.

Key:
Klebsiella pneumoniae = conditions: Concentration 32 ug.mL-1;; ASSAY_TEST Inhibition of Bacterial Growth; detection method Absorption (OD600); MEDIA CAMHB; plate type 384well; NBS; CORNING #3640; time 18 hr
Candida albicans = conditions: Concentration 32 ug.mL-1; ASSAY_TEST Inhibition of Fungal Growth; detection method Absorption (OD530)
Cryptococcus neoformans = conditions: Concentration 32 ug.mL-1; ASSAY_TEST Inhibition of Fungal Growth; detection method Resazurin; Absorption (OD600-OD570); plate type 384well; NBS; CORNING #3640

SMILES	Inhibition (Klebsiella pneumoniae)	Inhibition (Candida albicans)	Inhibition (Cryptococcus neoformans)
COc1ccc(-c2cc3c4nnc(CCC(=O)NCc5ccc(OC)c(OC)c5)n4ccn3n2)cc1	12.53%	2.24%	-11.61%
O=C(Cn1nc2c3cc(-c4ccc(Cl)cc4)nn3ccn2c1=O)Nc1ccc(F)cc1	10.41%	1.82%	-10.24%
CCOc1ccc(-n2ccn3c(SCC(=O)c4ccc(OC)c(OC)c4)nnc3c2=O)cc1	7.92%	3.75%	-6.73%
Cc1cc(C)c(NC(=O)Cn2nc3ccc(SC(C)(C)C)nn3c2=O)c(C)c1	14.36%	2.38%	-25.26%
